These results are taken from PubChem BioAssay.

Test [1] in a line: antimalarial activity against Dd2 strain (AID 2302;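 active means growth inhibition above 50% at the single 2 µM test dose, taken to imply half-maximal potency below 2 µM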;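 further: 0% = DMSO untreated growth and 100% = chloroquine plus artemisinin killed control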). The note with it: P. falciparum Dd2 in RBCs, LDH growth readout, 72 h; at 2 µM; stronger effect = higher value.
Test [2] can be described thus: HepG2 cytotoxicity, primary screen, cytotoxicity control for P. falciparum antimalarial project, cell-based, ATP luminescence (AID 2303;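 active means inhibition above 50%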;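 further: 0% = DMSO wells and 100% = digitonin-killed cells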). The note with it: HepG2 viability, 24-48 h, at 10 µM, stronger effect = higher value.
Test [3] deals with L-lactate dehydrogenase (Plasmodium falciparum (isolate CDC / Honduras)) (UniProt Q27743). The test is described as follows: PfLDH activity inhibition – cell lysate, 3D7 strain, counter-screen for P. falciparum growth inhibition project (AID 2304).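 Further: 0% = vehicle and 100% = reference inhibitor.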 The note with it: P. falciparum 3D7 crude extract, LDH APAD/NBT absorbance; at 2 µM; stronger effect = higher value. On the technique in general: A counterscreen serves to expose hits that act by an unwanted route or on another target.
Sequence of L-lactate dehydrogenase (Plasmodium falciparum (isolate CDC / Honduras)) (Q27743 whole entry, looked up): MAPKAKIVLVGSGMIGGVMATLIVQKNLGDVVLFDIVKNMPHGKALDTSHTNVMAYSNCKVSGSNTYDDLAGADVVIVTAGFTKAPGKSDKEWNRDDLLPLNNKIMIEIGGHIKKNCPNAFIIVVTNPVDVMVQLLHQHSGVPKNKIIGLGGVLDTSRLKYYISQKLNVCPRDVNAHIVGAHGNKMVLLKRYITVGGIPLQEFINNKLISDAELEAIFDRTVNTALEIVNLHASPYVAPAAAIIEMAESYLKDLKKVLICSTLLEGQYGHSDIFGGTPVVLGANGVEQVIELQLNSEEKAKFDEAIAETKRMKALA

Test [4] can be described thus: inhibition of 3D7 malaria parasite growth – strain 3D7 (AID 2306).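 Further: 0% = DMSO wells and 100% = chloroquine plus artemisinin control wells.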 To be noted: P. falciparum 3D7 erythrocytic growth, LDH absorbance, 72 h; at 2 µM; stronger effect = higher value.
Test [5] deals with Calcium-dependent protein kinase 1 (Plasmodium falciparum (isolate 3D7)) (UniProt P62344). The test is described as follows: PfCDPK1 kinase inhibitors, biochemical, TCAMS library (AID 1159585; cut-off not given, nearly all actives have IC50 up to about 0.98 µM;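 further: inhibitors leave more ATP so luminescence rises with inhibition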). To be noted: recombinant PfCDPK1, Kinase-Glo ATP depletion luminescence.
Sequence of Calcium-dependent protein kinase 1 (Plasmodium falciparum (isolate 3D7)) (P62344 whole entry, looked up): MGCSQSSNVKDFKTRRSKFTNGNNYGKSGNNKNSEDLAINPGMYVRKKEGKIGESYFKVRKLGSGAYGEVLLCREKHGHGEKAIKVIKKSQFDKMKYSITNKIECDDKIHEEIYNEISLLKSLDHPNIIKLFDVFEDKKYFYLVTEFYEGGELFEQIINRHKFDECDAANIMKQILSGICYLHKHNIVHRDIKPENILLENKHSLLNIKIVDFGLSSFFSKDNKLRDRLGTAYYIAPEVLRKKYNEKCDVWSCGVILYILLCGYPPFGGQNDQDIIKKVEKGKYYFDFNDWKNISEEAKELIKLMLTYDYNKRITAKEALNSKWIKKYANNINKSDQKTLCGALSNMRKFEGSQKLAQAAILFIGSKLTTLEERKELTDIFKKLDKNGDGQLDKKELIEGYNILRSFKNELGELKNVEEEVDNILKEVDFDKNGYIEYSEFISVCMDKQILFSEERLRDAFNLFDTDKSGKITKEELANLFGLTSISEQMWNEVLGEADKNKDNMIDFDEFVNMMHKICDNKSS
Test [6] deals with Plasmodium falciparum protein kinase 6 (PK6, PF3D7_1337100) (UniProt Q8IDW1). The test is described as follows: PfPK6 kinase inhibitors, biochemical, TCAMS library (AID 1159586). To be noted: recombinant PfPK6, Kinase-Glo ATP depletion luminescence. Background: Kinase-Glo reads ATP consumption through a luciferase reaction.
Sequence of Plasmodium falciparum protein kinase 6 (PK6, PF3D7_1337100) (Q8IDW1 1-305): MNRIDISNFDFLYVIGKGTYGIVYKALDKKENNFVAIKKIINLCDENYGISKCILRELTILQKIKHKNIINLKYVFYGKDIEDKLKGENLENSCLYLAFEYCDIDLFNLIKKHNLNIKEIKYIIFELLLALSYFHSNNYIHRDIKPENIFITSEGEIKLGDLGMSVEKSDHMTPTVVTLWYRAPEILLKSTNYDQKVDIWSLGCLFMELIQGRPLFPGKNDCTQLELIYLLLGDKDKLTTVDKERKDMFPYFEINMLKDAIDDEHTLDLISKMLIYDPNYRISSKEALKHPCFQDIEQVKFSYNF
Test [7] deals with Protein kinase 7 (PK7), Plasmodium falciparum 3D7 (PF3D7_0213400) (UniProt Q7YTF7). The test is described as follows: inhibition of Plasmodium PK7 catalytic activity – biochemical, TCAMS antimalarial set, Kinase-Glo luminescence (AID 1159587). The note with it: recombinant PfPK7, Kinase-Glo ATP depletion luminescence.
Sequence of Protein kinase 7 (PK7), Plasmodium falciparum 3D7 (PF3D7_0213400) (Q7YTF7 1-343): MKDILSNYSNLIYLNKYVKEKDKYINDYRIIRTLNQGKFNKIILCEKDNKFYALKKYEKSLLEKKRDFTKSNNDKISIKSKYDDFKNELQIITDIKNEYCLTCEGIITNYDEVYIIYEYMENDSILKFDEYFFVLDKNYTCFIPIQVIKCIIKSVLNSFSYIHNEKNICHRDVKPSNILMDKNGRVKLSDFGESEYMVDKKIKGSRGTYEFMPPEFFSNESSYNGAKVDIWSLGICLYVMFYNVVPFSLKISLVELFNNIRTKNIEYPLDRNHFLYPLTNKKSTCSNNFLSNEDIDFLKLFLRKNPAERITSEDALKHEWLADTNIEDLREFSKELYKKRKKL
Test [8] deals with Calcium-dependent protein kinase 4 (Plasmodium falciparum (isolate 3D7)) (UniProt Q8IBS5). The test is described as follows: PfCDPK4 kinase inhibitors, biochemical, TCAMS library (AID 1159588; cut-off not given, nearly all actives have IC50 up to about 0.91 µM). To be noted: recombinant PfCDPK4, Kinase-Glo ATP depletion luminescence.
Sequence of Calcium-dependent protein kinase 4 (Plasmodium falciparum (isolate 3D7)) (Q8IBS5 whole entry, looked up): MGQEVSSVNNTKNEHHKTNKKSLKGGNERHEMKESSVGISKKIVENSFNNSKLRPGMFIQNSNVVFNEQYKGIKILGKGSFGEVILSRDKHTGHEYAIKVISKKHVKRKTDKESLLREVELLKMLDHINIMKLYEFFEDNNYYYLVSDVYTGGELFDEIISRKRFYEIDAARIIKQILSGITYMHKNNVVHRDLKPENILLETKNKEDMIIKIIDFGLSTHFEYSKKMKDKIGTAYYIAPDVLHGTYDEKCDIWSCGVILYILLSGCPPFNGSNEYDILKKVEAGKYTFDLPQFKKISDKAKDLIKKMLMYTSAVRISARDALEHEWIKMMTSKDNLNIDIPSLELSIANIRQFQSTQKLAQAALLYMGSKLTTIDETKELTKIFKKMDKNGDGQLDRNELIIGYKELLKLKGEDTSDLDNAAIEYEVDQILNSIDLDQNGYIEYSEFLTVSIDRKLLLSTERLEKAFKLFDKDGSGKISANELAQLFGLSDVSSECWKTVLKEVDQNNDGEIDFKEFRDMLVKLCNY

Unmarked numbers belong to inactive results. For some of these results: Results with a measured potency or affinity are listed apart. Calls of active or inactive are those of the source. Unless noted, how the calls were made is not given here.

Broadly, the inhibition is the relative decrease from the control value, in per cent. As to `O=c1cc(NCCCNC(CNCCc2ccccc2)c2cc(Br)cc(Br)c2)[nH]c2ccccc12` (stereo not given), the growth inhibition in test [1] was 53% (active); in test [4], 93% (active). Further, the inhibition was -2% in test [2] and 1% in test [3]. The result in test [5], in test [6], in test [7] and in test [8] was inactive.
For `COc1ccc(/C=C/C(=O)Nc2ccc(-c3ccncc3)cc2)cc1CCCN(C)C`, the growth inhibition was 86% (active) in test [1] and 102% (active) in test [4]. Moreover, the inhibition in test [2] was 3%; in test [3], 1%. Besides, the outcome in test [5], in test [6], in test [7] and in test [8] was inactive.
Regarding `O=S(=O)(c1c(Cl)cc(Cl)cc1Cl)N1CCCCC(c2ccc(Cl)cc2)=N1`, the growth inhibition in test [1] is 93% (active); in test [4], 95% (active). The inhibition in test [2] is 11%; in test [3] it was 3%. In addition, the result in test [5], in test [6], in test [7] and in test [8] was inactive.
In the case of `O=C(Nc1cccnc1)c1cn(-c2ccccc2)nc1-c1cccs1`, the results for the growth inhibition in test [1] and in test [4] were 61% (active) and 99% (active), respectively. In addition, the inhibition was 3% in test [2] and -3% in test [3]. In addition, the outcome in test [5], in test [6], in test [7] and in test [8] was inactive.
As to `Cc1ccc(Cn2cnc3cc(C(=O)Nc4ccc(-c5ccc(CN(C)C)cc5)cc4)ccc3c2=O)o1`, the growth inhibition in test [1] was 12%; in test [4] it was 82% (active). The inhibition was 43% in test [2] and -1% in test [3]. For the same compound, the outcome in test [5], in test [6], in test [7] and in test [8] was inactive.
In the case of `COc1ccc(Nc2nccc(N3CCC(NC(=O)c4cccc(NC(C)=O)c4)C3)n2)cc1` (stereo not given), the growth inhibition in test [1] is 84% (active); in test [4], 92% (active). In addition, the inhibition in test [2] was -3%; in test [3], -5%. The result in test [5], in test [6], in test [7] and in test [8] was inactive.
As to `CCc1c[nH]c2c(N(c3ccccc3)S(C)(=O)=O)cc(C(=O)N[C@@H](Cc3ccccc3)[C@H](O)CNCc3cccc(C(F)(F)F)c3)cc12`, the growth inhibition in test [1] was 98% (active); in test [4], 93% (active). Besides, the inhibition in test [2] is 20%; in test [3] it was 1%. For the same compound, the outcome in test [5], in test [6], in test [7] and in test [8] was inactive.
Turning to `COc1ccc2nc(C)cc(Nc3ccc(Cl)c(Cl)c3)c2c1`, the figures for the growth inhibition in test [1] and in test [4] were 99% (active) and 100% (active), respectively. The inhibition in test [2] is 30%; in test [3], -8%. Also, the result in test [5], in test [6], in test [7] and in test [8] was inactive.
In the case of `COc1cc(NC(=O)c2sc(-c3ccc(Cl)cc3)cc2Cl)ccc1OCCN1CCCC1`, the growth inhibition in test [1] is 21%; in test [4], 93% (active). The inhibition in test [2] was 72% (active); in test [3], 4%. Besides, the outcome in test [5], in test [6], in test [7] and in test [8] was inactive.
Consider `CC(C)N1CCN(C(CN2CCN(CCCOc3ccc4nonc4c3)CC2)c2ccc(F)cc2)CC1` (stereo not given), for which the growth inhibition in test [1] was 40%; in test [4] it was 97% (active). In addition, the inhibition in test [2] and in test [3] was -3% each time. The result in test [5], in test [6], in test [7] and in test [8] was inactive.
On to `NCC(=O)Nc1cccc(Nc2nccc(-c3c(-c4cccc(NC(=O)c5ccccc5)c4)nn4ccccc34)n2)c1`, for which the growth inhibition in test [1] is 87% (active); in test [4], 96% (active). The results for the inhibition in test [2] and in test [3] were 45% and 0%, respectively. Besides, the outcome in test [5], in test [6], in test [7] and in test [8] was inactive.
In the case of `COc1ccc(NC(=O)[C@H](Cc2ccccc2)Nc2cc(C)nc(NCCc3ccccn3)n2)cc1`, the growth inhibition was 39% in test [1] and 99% (active) in test [4]. The figures for the inhibition in test [2] and in test [3] were -7% and -3%, respectively. The outcome in test [5], in test [6], in test [7] and in test [8] was inactive.
As to `CCc1nnc2sc(-c3cccc(NC(=O)c4ccc(OC)c(Cl)c4)c3)nn12`, the growth inhibition in test [1] is 55% (active); in test [4], 92% (active). Further, the figures for the inhibition in test [2] and in test [3] were 3% and -2%, respectively. For the same compound, the result in test [5], in test [6], in test [7] and in test [8] was inactive.
For `CCOC(=O)c1c(C)n(-c2ccccc2)c2ccc(OC(=O)c3ccc(S(=O)(=O)N(CC)CC)cc3)cc12`, the values for the growth inhibition in test [1] and in test [4] were 63% (active) and 94% (active), respectively. Further, the inhibition in test [2] was -6%; in test [3], -3%. For the same compound, the result in test [5], in test [6], in test [7] and in test [8] was inactive.
In the case of `Cc1cccc2[nH]c(-c3cccc(-c4cccc(NC(=O)COc5ccccc5C(N)=O)c4)c3)nc12`, the growth inhibition in test [1] was 88% (active); in test [4], 100% (active). Moreover, the inhibition in test [2] is 22%; in test [3], -2%. Besides, the outcome in test [5], in test [6], in test [7] and in test [8] was inactive.
Consider `COc1ccc2ncc(F)c([C@@H](O)CN3CCC(NCc4cc(C#N)c5c(c4)CCO5)CC3)c2n1`, for which the growth inhibition in test [1] is 50% (active); in test [4], 92% (active). Besides, the inhibition in test [2] was 15%; in test [3], 4%. Besides, the outcome in test [5], in test [6], in test [7] and in test [8] was inactive.
As to `CCc1cccc2sc(N3CCN(C(=O)c4ccc([N+](=O)[O-])o4)CC3)nc12`, the growth inhibition in test [1] was 94% (active); in test [4] it was 97% (active). Also, the inhibition was 2% in test [2] and 0% in test [3]. Besides, the result in test [5], in test [6], in test [7] and in test [8] was inactive.
For the compound `CCNc1cc(C(=O)N[C@@H](Cc2ccccc2Cl)[C@H](O)CNC(C)CCCC(C)C)cc(N2CCCCS2(=O)=O)c1` (stereo not given in full), the figures for the growth inhibition in test [1] and in test [4] were 62% (active) and 97% (active), respectively. Moreover, the results for the inhibition in test [2] and in test [3] were 12% and 2%, respectively. Besides, the result in test [5], in test [6], in test [7] and in test [8] was inactive.
`CC(=O)Nc1cccc(NC(=O)CSc2ccc(-c3nc4ccccc4[nH]3)cn2)c1`: the growth inhibition in test [1] is 73% (active); in test [4], 97% (active). In addition, the figures for the inhibition in test [2] and in test [3] were 22% and -4%, respectively. Moreover, the outcome in test [5], in test [6], in test [7] and in test [8] was inactive.
Turning to `NC(N)=NCC=C(c1ccccc1)c1ccccc1`, the growth inhibition is 83% (active) in test [1] and 94% (active) in test [4]. The inhibition in test [2] was 9%; in test [3], 1%. Besides, the outcome in test [5], in test [6], in test [7] and in test [8] was inactive.
